The test system of experiment [1] is MDA-MB-231. Kind of experiment: cell viability relative to vehicle unstimulated control (fraction); higher = more viable cells. The settings on record: pre-treatment time: 18 h then 24 h IFNg/TNF.
For experiment [2], the system named is MDA-MB-231. Description: kynurenine production, fold change vs DMSO IFNg/TNF control; higher = more kynurenine produced (less inhibition). The settings on record: pre-treatment time: 18 h then 24 h IFNg/TNF. The gist of the method:
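MDA-MB-231 cells (7 × 10^4/well, 96-well plates, seeded 24 h earlier) were pre-treated 18 h with each natural product in 0.1% DMSO, then stimulated 24 h with IFNγ (1 U/ml) and TNF (6.25 ng/ml) at 37°C. Supernatant kynurenine was read at 492 nm after trichloroacetic acid and p-dimethylaminobenzaldehyde treatment, against 0–100 μM standards. Kynurenine production is the fold change over cytokine-stimulated vehicle wells on the same plate, averaged over duplicate plates in the first screening round.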

Our source for the cell viability and kynurenine production values is the supplement of paper PMC13094657.

± gives the standard deviation of the averaged measurements.
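For cell viability relative to vehicle unstimulated control in this document: viability of the cells left after supernatant collection, read with Deep Blue dye added for 4 h, as absorbance at 570 nm minus 600 nm.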

`C/C1=C\CC[C@]23O[C@H]2[C@@H](OC3=O)c2c(C)coc2C1` [Linderane] (compound dose: 10 uM): the cell viability in experiment [1] stood at 0.985 ± 0.032. Besides, in experiment [2], the kynurenine production is 0.942 ± 0.096.
In the case of `CC(C)(O[C@@H]1O[C@H](CO)[C@@H](O)[C@H](O)[C@H]1O)[C@@H]1CC[C@](C)([C@H]2[C@@H](O)C[C@@]3(C)[C@@H]4C[C@H](O)[C@H]5C(C)(C)[C@@H](O[C@@H]6OC[C@@H](O)[C@H](O)[C@H]6O)CC[C@@]56C[C@@]46CC[C@]23C)O1` [Isoastragaloside IV] (compound dose: 10 uM), the cell viability in experiment [1] was 0.924 ± 0.083. The kynurenine production in experiment [2] was 1.23 ± 0.33.
Take `O=C(O)C1=CO[C@@H](O[C@@H]2O[C@H](CO)[C@@H](O)[C@H](O)[C@H]2O)[C@@H]2C(CO)=C[C@H](O)[C@H]12` [Deacetylasperulosidic acid] (compound dose: 10 uM): in experiment [1], the cell viability is 1.01 ± 0.024. Besides, the kynurenine production in experiment [2] was determined as 1.07 ± 0.041.
Consider `C[C@@H]1O[C@@H](OC[C@H]2O[C@@H](Oc3c(-c4ccc(O)c(O)c4)oc4cc(O)cc(O)c4c3=O)[C@H](O)[C@@H](O)[C@@H]2O)[C@H](O)[C@H](O)[C@H]1O` [Rutin] (compound dose: 10 uM), for which the cell viability in experiment [1] amounted to 0.867. For the same compound, the kynurenine production in experiment [2] stood at 0.755 ± 0.058.
The matching figures for `C/C(=C\C(=O)CC(C)C(=O)O)[C@H]1C[C@H](O)[C@@]2(C)C3=C(C(=O)C[C@]12C)[C@@]1(C)CCC(=O)C(C)(C)[C@@H]1C[C@@H]3O` (stereo not given in full) [Ganoderenic acid A] (compound dose: 10 uM): 1.03 ± 0.068 and 0.817 ± 0.31.
Turning to `C/C=C(\C)C(=O)O[C@H]1[C@H](O)[C@]2(COC(C)=O)[C@H](O)C[C@]3(C)C(=CC[C@@H]4[C@@]5(C)CC[C@H](O[C@@H]6O[C@H](C(=O)O)[C@@H](O[C@@H]7O[C@H](CO)[C@@H](O)[C@H](O)[C@H]7O)[C@H](O)[C@H]6O[C@@H]6O[C@H](CO)[C@@H](O)[C@H](O)[C@H]6O)[C@](C)(CO)[C@@H]5CC[C@]43C)[C@@H]2CC1(C)C` [Isoescin IA] (compound dose: 10 uM), the cell viability in experiment [1] came out at 1.001 ± 0.0061. In addition, the kynurenine production in experiment [2] came out at 0.779 ± 0.12.
For the compound `CC1=CC[C@@H](C(C)(C)O)CC1` [α terpineol (mixed)] (compound dose: 10 uM), the cell viability in experiment [1] is 0.977 ± 0.065. In experiment [2], the kynurenine production was determined as 0.876 ± 0.082.
Consider `C[C@@H]1CC[C@]2(C(=O)O)CC[C@]3(C)C(=CC[C@@H]4[C@@]5(C)C[C@@H](O)[C@@H](O)C(C)(C)[C@@H]5CC[C@]43C)[C@@H]2[C@]1(C)O` [Euscaphic acid] (compound dose: 10 uM), for which the cell viability in experiment [1] was found to be 0.933 ± 0.02. Besides, the kynurenine production in experiment [2] is 0.804 ± 0.15.
The matching figures for `CC(C)=CCC[C@](C)(O[C@@H]1O[C@H](CO[C@@H]2O[C@H](CO)[C@@H](O)[C@H](O)[C@H]2O)[C@@H](O)[C@H](O)[C@H]1O)[C@H]1CC[C@]2(C)[C@@H]1[C@H](O)C[C@@H]1[C@@]3(C)CC[C@H](O[C@@H]4O[C@H](CO)[C@@H](O)[C@H](O)[C@H]4O[C@@H]4O[C@H](CO)[C@@H](O)[C@H](O)[C@H]4O)C(C)(C)[C@@H]3CC[C@]12C` [Ginsenoside Rb1] (compound dose: 10 uM): 1.02 and 1.08 ± 0.11.
The matching figures for `OCC1=C[C@@H](O)[C@]2(O[C@@H]3O[C@H](CO)[C@@H](O)[C@H](O)[C@H]3O[C@@H]3O[C@H](CO)[C@@H](O)[C@H](O)[C@H]3O)C=CO[C@@H](O[C@@H]3O[C@H](CO)[C@@H](O)[C@H](O)[C@H]3O)[C@H]12` [Rehmannioside D] (compound dose: 10 uM): 1.05 ± 0.29 and 0.941 ± 0.072.
The corresponding values for `C=C1C(=O)O[C@@H]2/C=C(\C)[C@@H](OC(C)=O)C/C=C(\COC(C)=O)C[C@@H](OC(=O)/C(C)=C/CO)[C@@H]12` [Eupalinolide B] (compound dose: 10 uM) are 0.899 ± 0.057 and 0.26 ± 0.0058.
On to `CC(C)=CCC[C@](C)(O[C@@H]1O[C@H](CO)[C@@H](O)[C@H](O)[C@H]1O)[C@H]1CC[C@]2(C)[C@@H]1[C@H](O)C[C@@H]1[C@@]3(C)CC[C@H](O[C@@H]4O[C@H](CO)[C@@H](O)[C@H](O)[C@H]4O)C(C)(C)[C@@H]3CC[C@]12C` [Ginsenoside F2] (compound dose: 10 uM), for which the cell viability in experiment [1] was 0.992 ± 0.033. In experiment [2], the kynurenine production turned out to be 0.818 ± 0.12.
The corresponding values for `CC(C)=CCC[C@](C)(O[C@@H]1O[C@H](CO[C@@H]2O[C@H](CO)[C@@H](O)[C@H](O)[C@H]2O)[C@@H](O)[C@H](O)[C@H]1O)[C@H]1CC[C@]2(C)[C@@H]1[C@H](O)C[C@@H]1[C@@]3(C)CC[C@H](O[C@@H]4O[C@H](CO)[C@@H](O)[C@H](O)[C@H]4O[C@@H]4O[C@H](CO)[C@@H](O)[C@H](O)[C@H]4O[C@@H]4OC[C@@H](O)[C@H](O)[C@H]4O)C(C)(C)[C@@H]3CC[C@]12C` [Notoginsenoside Fa] (compound dose: 10 uM) are 1.21 ± 0.15 and 1.06 ± 0.13.
On to `C[C@@H]1O[C@@H](O[C@H]2[C@H](O[C@H]3CC[C@@]4(C)[C@@H](CC[C@]5(C)[C@@H]4CC=C4[C@@H]6CC(C)(C)CC[C@]6(C(=O)O[C@@H]6O[C@H](CO[C@@H]7O[C@H](CO)[C@@H](O)[C@H](O)[C@H]7O)[C@@H](O)[C@H](O)[C@H]6O)CC[C@]45C)[C@]3(C)CO)OC[C@H](O)[C@@H]2O)[C@H](O)[C@H](O[C@@H]2O[C@H](CO)[C@@H](O[C@@H]3O[C@H](CO)[C@@H](O)[C@H](O)[C@H]3O)[C@H](O)[C@H]2O)[C@H]1O` [Macranthoidin B] (compound dose: 10 uM), for which the cell viability in experiment [1] is 0.9895 ± 0.0011. The kynurenine production in experiment [2] amounted to 0.787 ± 0.18.
The corresponding values for `C=C1CCC[C@]2(C)C=C3OC(=O)C(C)=C3C[C@@H]12` [Atractylenolide I] (compound dose: 10 uM) are 0.983 ± 0.028 and 0.853 ± 0.2.
Regarding `CC1(C)CC[C@]2(C(=O)O[C@@H]3O[C@H](CO[C@@H]4O[C@H](CO)[C@@H](O)[C@H](O)[C@H]4O)[C@@H](O)[C@H](O)[C@H]3O)CC[C@]3(C)C(=CC[C@@H]4[C@@]5(C)CC[C@H](O[C@@H]6OC[C@H](O)[C@H](O)[C@H]6O)[C@@](C)(CO)[C@@H]5CC[C@]43C)[C@@H]2C1` [Asperosaponin VI] (compound dose: 10 uM), the cell viability in experiment [1] is 0.9877 ± 0.0023. The kynurenine production in experiment [2] came to 0.748 ± 0.087.
As for `C=C(CC[C@@H](C(=O)O)[C@H]1[C@H](O)C[C@@]2(C)C3=C(CC[C@]12C)[C@@]1(C)CC[C@H](OC(C)=O)C(C)(C)[C@@H]1CC3)C(C)C` [Pachymic acid] (compound dose: 10 uM), in experiment [1], the cell viability was determined as 0.862 ± 0.1. The kynurenine production in experiment [2] came out at 0.872 ± 0.093.
The corresponding values for `CC(=O)O[C@@H]1[C@@H](O)[C@H](O[C@H]2CC[C@]34C[C@]35CC[C@]3(C)[C@@H]([C@@]6(C)CC[C@@H](C(C)(C)O)O6)[C@@H](O)C[C@@]3(C)[C@@H]5C[C@H](O[C@@H]3O[C@H](CO)[C@@H](O)[C@H](O)[C@H]3O)[C@H]4C2(C)C)OC[C@H]1O` [Isoastragaloside II] (compound dose: 10 uM) are 0.99 ± 0.011 and 0.968 ± 0.029.
The matching figures for `COC(=O)C1=CO[C@@H](O[C@@H]2O[C@H](CO)[C@@H](O)[C@H](O)[C@H]2O)[C@@H]2C(CO)=C[C@H](O)[C@H]12` [Methyl deacetylasperulosidate] (compound dose: 10 uM): 0.956 ± 0.085 and 1.15 ± 0.1.
The matching figures for `CC1=CCC2CC1C2(C)C` (stereo not drawn) [(+)-α-pinene] (compound dose: 10 uM): 0.9918 ± 0.0024 and 0.97 ± 0.036.
For `CC(CC(=O)C[C@](C)(O)[C@H]1CC(=O)[C@@]2(C)C3=C(C(=O)C[C@]12C)[C@@]1(C)CCC(=O)C(C)(C)[C@@H]1C[C@@H]3O)C(=O)O` (stereo not given in full) [Ganoderic acid N] (compound dose: 10 uM), in experiment [1], the cell viability came out at 1.03 ± 0.053. Further, in experiment [2], the kynurenine production turned out to be 0.857 ± 0.12.
The matching figures for `C=CCC(=NOS(=O)(=O)O)S[C@@H]1O[C@H](CO)[C@@H](O)[C@H](O)[C@H]1O` (stereo in doubt) [Sinigrin] (compound dose: 10 uM): 0.933 ± 0.014 and 1.04 ± 0.14.
As for `CC1(C)CC[C@]2(C(=O)O)CC[C@]3(C)C(=CC[C@@H]4[C@@]5(C)CC[C@H](O[C@@H]6O[C@H](C(=O)O)[C@@H](O)[C@H](O)[C@H]6O[C@@H]6O[C@H](CO)[C@@H](O)[C@H](O)[C@H]6O)C(C)(C)[C@@H]5CC[C@]43C)[C@@H]2C1` [Zingibroside R1] (compound dose: 10 uM), in experiment [1], the cell viability stood at 1.19 ± 0.15. Moreover, the kynurenine production in experiment [2] worked out at 1.06 ± 0.15.
Consider `CC(=O)O[C@@]12CO[C@@H]1C[C@H](O)[C@@]1(C)C(=O)[C@H](O)C3=C(C)[C@@H](OC(=O)[C@H](O)[C@@H](NC(=O)OC(C)(C)C)c4ccccc4)C[C@@](O)([C@@H](OC(=O)c4ccccc4)[C@H]21)C3(C)C` [Docetaxel] (compound dose: 10 uM), for which the cell viability in experiment [1] worked out at 0.923 ± 0.067. Also, the kynurenine production in experiment [2] is 0.758 ± 0.051.
Take `CC(=O)OCc1cocc2c(C=O)ccc1-2` [Baldrinal] (compound dose: 10 uM): the cell viability in experiment [1] amounted to 1.006 ± 0.006. Moreover, in experiment [2], the kynurenine production is 0.785 ± 0.064.
The matching figures for `COc1ccc(-c2cc(=O)c3c(O)c(OC)c(O[C@@H]4O[C@H](CO[C@@H]5O[C@@H](C)[C@H](O)[C@@H](O)[C@H]5O)[C@@H](O)[C@H](O)[C@H]4O)cc3o2)cc1` [Pectolinarin] (compound dose: 10 uM): 0.833 ± 0.26 and 0.907 ± 0.2.
With `CC1=CC23C(=O)C(C=C4COC(C)(C)OC4C24OC(C)(C)OC14)C1C(CC3C)C1(C)C` (stereo not given) [Ingenol-3,4:5,20-diacetonide] (compound dose: 10 uM), the cell viability in experiment [1] was 1.04 ± 0.022. Also, in experiment [2], the kynurenine production stood at 1.11 ± 0.045.
The corresponding values for `C=C1C(=O)[C@@]23[C@@H]4OC5O[C@@]2(O)[C@@H](O)[C@@H]2C(C)(C)CC[C@@H](O)[C@]52[C@@H]3CC[C@@H]14` [Ponicidin] (compound dose: 10 uM) are 0.9 ± 0.21 and 0.404 ± 0.15.
The corresponding values for `CC(C)C1=CC2=CC[C@@H]3[C@](C)(CCC[C@@]3(C)C(=O)O)[C@H]2CC1` [Abietic acid] (compound dose: 10 uM) are 1.08 ± 0.025 and 0.803 ± 0.22.
The matching figures for `C=C(C(=O)O)[C@@H]1CC[C@@H](C)[C@@H]2CCC(C)=C[C@@H]21` [Artemisic acid] (compound dose: 10 uM): 0.828 ± 0.3 and 0.594 ± 0.14.
